In PubChem BioAssay:
For some assays here: Entries with a potency or affinity are not part of this list. Activity calls are given as the source filed them. Unless noted, how the calls were made is not given here.

Experiments:
[1] = antimalarial activity against Dd2 strain (AID 2302;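 active means growth inhibition above 50% at the single 2 µM test dose, taken to imply half-maximal potency below 2 µM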;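 further: 0% = DMSO untreated growth and 100% = chloroquine plus artemisinin killed control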); details: P. falciparum Dd2 in RBCs, LDH growth readout, 72 h; at 2 µM; hits give high values
[2] = HepG2 cytotoxicity, primary screen, cytotoxicity control for P. falciparum antimalarial project, cell-based, ATP luminescence (AID 2303;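 active means inhibition above 50%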;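 further: 0% = DMSO wells and 100% = digitonin-killed cells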); details: HepG2 viability, 24-48 h, at 10 µM, hits give high values
[3] = target: L-lactate dehydrogenase (Plasmodium falciparum (isolate CDC / Honduras)) (UniProt Q27743); assay: PfLDH activity inhibition – cell lysate, 3D7 strain, counter-screen for P. falciparum growth inhibition project (AID 2304);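 further: 0% = vehicle and 100% = reference inhibitor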; details: P. falciparum 3D7 crude extract, LDH APAD/NBT absorbance; at 2 µM; hits give high values
Chain of L-lactate dehydrogenase (Plasmodium falciparum (isolate CDC / Honduras)) (Q27743 whole entry, looked up): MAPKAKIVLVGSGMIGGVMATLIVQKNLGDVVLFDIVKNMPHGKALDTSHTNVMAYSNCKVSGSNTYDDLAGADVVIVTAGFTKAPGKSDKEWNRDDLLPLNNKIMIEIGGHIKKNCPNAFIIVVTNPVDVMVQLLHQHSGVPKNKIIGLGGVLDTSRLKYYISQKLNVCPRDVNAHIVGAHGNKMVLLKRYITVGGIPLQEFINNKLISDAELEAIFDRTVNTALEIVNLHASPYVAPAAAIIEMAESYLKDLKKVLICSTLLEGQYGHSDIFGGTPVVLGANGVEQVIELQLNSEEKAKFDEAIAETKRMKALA

[4] = inhibition of 3D7 malaria parasite growth – strain 3D7 (AID 2306);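 further: 0% = DMSO wells and 100% = chloroquine plus artemisinin control wells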; details: P. falciparum 3D7 erythrocytic growth, LDH absorbance, 72 h; at 2 µM; hits give high values
[5] = target: Calcium-dependent protein kinase 1 (Plasmodium falciparum (isolate 3D7)) (UniProt P62344); assay: PfCDPK1 kinase inhibitors, biochemical, TCAMS library (AID 1159585; cut-off not given, nearly all actives have IC50 up to about 0.98 µM;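 further: inhibitors leave more ATP so luminescence rises with inhibition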); details: recombinant PfCDPK1, Kinase-Glo ATP depletion luminescence
Chain of Calcium-dependent protein kinase 1 (Plasmodium falciparum (isolate 3D7)) (P62344 whole entry, looked up): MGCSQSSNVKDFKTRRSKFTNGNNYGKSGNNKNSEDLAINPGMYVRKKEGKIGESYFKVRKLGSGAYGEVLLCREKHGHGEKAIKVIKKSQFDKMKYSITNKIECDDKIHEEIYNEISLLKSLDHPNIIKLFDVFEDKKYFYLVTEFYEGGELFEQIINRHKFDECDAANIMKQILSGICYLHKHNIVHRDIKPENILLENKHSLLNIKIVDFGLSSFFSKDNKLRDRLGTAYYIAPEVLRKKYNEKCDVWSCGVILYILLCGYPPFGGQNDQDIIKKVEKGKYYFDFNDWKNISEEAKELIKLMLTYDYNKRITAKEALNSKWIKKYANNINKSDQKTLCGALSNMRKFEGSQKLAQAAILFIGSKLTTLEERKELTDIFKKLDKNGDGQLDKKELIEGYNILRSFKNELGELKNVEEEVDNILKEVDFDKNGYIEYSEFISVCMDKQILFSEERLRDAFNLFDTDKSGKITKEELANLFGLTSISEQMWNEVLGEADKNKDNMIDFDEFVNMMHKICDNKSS

[6] = target: Plasmodium falciparum protein kinase 6 (PK6, PF3D7_1337100) (UniProt Q8IDW1); assay: PfPK6 kinase inhibitors, biochemical, TCAMS library (AID 1159586); details: recombinant PfPK6, Kinase-Glo ATP depletion luminescence
Chain of Plasmodium falciparum protein kinase 6 (PK6, PF3D7_1337100) (Q8IDW1 1-305): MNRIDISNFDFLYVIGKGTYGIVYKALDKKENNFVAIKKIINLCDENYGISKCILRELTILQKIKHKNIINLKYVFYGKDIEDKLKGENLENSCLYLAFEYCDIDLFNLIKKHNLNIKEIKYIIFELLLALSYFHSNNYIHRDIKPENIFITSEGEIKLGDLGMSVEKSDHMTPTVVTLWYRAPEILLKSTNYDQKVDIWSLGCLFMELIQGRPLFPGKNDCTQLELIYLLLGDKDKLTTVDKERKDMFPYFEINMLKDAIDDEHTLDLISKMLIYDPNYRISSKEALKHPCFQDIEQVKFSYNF

[7] = target: Protein kinase 7 (PK7), Plasmodium falciparum 3D7 (PF3D7_0213400) (UniProt Q7YTF7); assay: inhibition of Plasmodium PK7 catalytic activity – biochemical, TCAMS antimalarial set, Kinase-Glo luminescence (AID 1159587); details: recombinant PfPK7, Kinase-Glo ATP depletion luminescence
Chain of Protein kinase 7 (PK7), Plasmodium falciparum 3D7 (PF3D7_0213400) (Q7YTF7 1-343): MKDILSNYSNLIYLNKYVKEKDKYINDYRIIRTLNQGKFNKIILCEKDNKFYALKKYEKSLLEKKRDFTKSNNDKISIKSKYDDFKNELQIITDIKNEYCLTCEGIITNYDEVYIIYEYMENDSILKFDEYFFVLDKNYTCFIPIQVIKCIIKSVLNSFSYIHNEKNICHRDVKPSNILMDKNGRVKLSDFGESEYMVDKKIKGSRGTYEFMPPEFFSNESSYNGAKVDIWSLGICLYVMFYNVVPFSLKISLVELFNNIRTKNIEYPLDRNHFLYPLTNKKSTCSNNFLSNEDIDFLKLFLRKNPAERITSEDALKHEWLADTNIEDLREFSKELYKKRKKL

[8] = target: Calcium-dependent protein kinase 4 (Plasmodium falciparum (isolate 3D7)) (UniProt Q8IBS5); assay: PfCDPK4 kinase inhibitors, biochemical, TCAMS library (AID 1159588; cut-off not given, nearly all actives have IC50 up to about 0.91 µM); details: recombinant PfCDPK4, Kinase-Glo ATP depletion luminescence
Chain of Calcium-dependent protein kinase 4 (Plasmodium falciparum (isolate 3D7)) (Q8IBS5 whole entry, looked up): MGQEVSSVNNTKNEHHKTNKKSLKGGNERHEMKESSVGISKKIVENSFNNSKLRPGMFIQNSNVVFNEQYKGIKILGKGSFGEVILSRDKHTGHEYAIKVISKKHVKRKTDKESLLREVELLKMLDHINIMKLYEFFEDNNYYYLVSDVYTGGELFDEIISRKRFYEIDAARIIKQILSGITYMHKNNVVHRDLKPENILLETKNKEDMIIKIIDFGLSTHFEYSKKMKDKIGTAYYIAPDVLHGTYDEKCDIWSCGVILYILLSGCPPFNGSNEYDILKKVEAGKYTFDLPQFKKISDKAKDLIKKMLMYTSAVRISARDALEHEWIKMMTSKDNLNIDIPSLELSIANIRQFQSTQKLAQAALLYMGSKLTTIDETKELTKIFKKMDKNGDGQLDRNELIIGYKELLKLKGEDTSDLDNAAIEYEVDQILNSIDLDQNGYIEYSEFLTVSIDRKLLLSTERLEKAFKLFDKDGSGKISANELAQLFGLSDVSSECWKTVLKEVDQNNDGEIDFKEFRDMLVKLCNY

COc1ccc(CN(C)Cc2ccc(NC(=O)c3cccc4c(=O)c5cccc(C)c5[nH]c34)cc2)cc1OC
active: growth inhibition [4] 92%
inactive: growth inhibition [1] 22% | inhibition [2] 7% | inhibition [3] -2% | outcome [5] | outcome [6] | outcome [7] | outcome [8]

COc1cccc(C(=O)NCCOc2ccccc2)c1Oc1ccccc1
active: growth inhibition [1] 98% | growth inhibition [4] 98%
inactive: inhibition [2] 14% | inhibition [3] -4% | outcome [5] | outcome [6] | outcome [7] | outcome [8]

CCNc1cc(C(=O)N[C@@H](Cc2ccccc2)[C@H](O)CNCc2cc(OC)cc(OC)c2)cc(N2CCCS2(=O)=O)c1
inactive: inhibition [2] -4% | inhibition [3] -2% | outcome [5] | outcome [6] | outcome [7] | outcome [8]
active: growth inhibition [1] 86% | growth inhibition [4] 99%

Nc1cc2c(C3CCN(CC4CCN(C(=O)/C=C/c5ccc(Cl)c(Cl)c5)CC4)CC3)c[nH]c2cn1
inactive: inhibition [2] 0% | inhibition [3] -3% | outcome [5] | outcome [6] | outcome [7] | outcome [8]
active: growth inhibition [1] 94% | growth inhibition [4] 101%

CCn1ccc2c(N3CCCCS3(=O)=O)cc(C(=O)N[C@@H](Cc3ccccc3)[C@H](O)CNC(C)(C)CCCC(C)C)cc21
inactive: inhibition [2] 23% | inhibition [3] -6% | outcome [5] | outcome [6] | outcome [7] | outcome [8]
active: growth inhibition [1] 98% | growth inhibition [4] 96%

CS(=O)(=O)c1ccc(-n2nc(C(F)(F)F)cc2-c2ccc(/C=N/OCC(=O)O)o2)cc1
active: growth inhibition [4] 87%
inactive: growth inhibition [1] 0% | inhibition [2] -15% | inhibition [3] -7% | outcome [5] | outcome [6] | outcome [7] | outcome [8]

CC(=O)N(C)C1CCN(Cc2ccc(-c3cccc(-c4nc5ccc(F)cc5[nH]4)c3)cc2)C1 (stereo not given)
inactive: inhibition [2] 28% | inhibition [3] 6% | outcome [5] | outcome [6] | outcome [7] | outcome [8]
active: growth inhibition [1] 79% | growth inhibition [4] 100%

Nc1nccc2ccc(OC3CCCCC3)cc12
active: growth inhibition [4] 98%
inactive: growth inhibition [1] 41% | inhibition [2] 24% | inhibition [3] -4% | outcome [5] | outcome [6] | outcome [7] | outcome [8]

CCNc1cc(C(=O)N[C@@H](Cc2ccccc2)[C@H](O)CNCCCc2ccc(OC)cc2)cc(N2CCCC2=O)c1
inactive: inhibition [2] 4% | inhibition [3] 2% | outcome [5] | outcome [6] | outcome [7] | outcome [8]
active: growth inhibition [1] 96% | growth inhibition [4] 99%

Cc1c(C(=O)Nc2cc(Sc3ccc(F)cc3)cc([N+](=O)[O-])c2)sc2ncn(Cc3cccc(F)c3)c(=O)c12
inactive: inhibition [2] -1% | inhibition [3] 5% | outcome [5] | outcome [6] | outcome [7] | outcome [8]
active: growth inhibition [1] 53% | growth inhibition [4] 100%

O=C(CC1CCCC1)N(Cc1ccc(-c2ccc(CNC3Cc4ccccc4C3)cc2)cc1)CC1CCCCN1 (stereo not given)
inactive: inhibition [2] 41% | inhibition [3] -3% | outcome [5] | outcome [6] | outcome [7] | outcome [8]
active: growth inhibition [1] 86% | growth inhibition [4] 88%

N#Cc1cccc(NC(=O)Nc2ccc3c(c2)CN(Cc2c[nH]c4ncccc24)C3)c1
inactive: growth inhibition [1] 12% | inhibition [2] 0% | inhibition [3] 5% | outcome [5] | outcome [6] | outcome [7] | outcome [8]
active: growth inhibition [4] 99%

CC1(C)N=C(N)N=C(N)N1OCCCO
active: growth inhibition [4] 96%
inactive: growth inhibition [1] -1% | inhibition [2] 27% | inhibition [3] -2% | outcome [5] | outcome [6] | outcome [7] | outcome [8]

CC(C)(C(=O)NCCC1CCN(CCCCCNC(=O)/C=C/c2ccc(Cl)c(Cl)c2)CC1)c1ccc(Cl)cc1
active: inhibition [2] 92% | growth inhibition [4] 89%
inactive: growth inhibition [1] 33% | inhibition [3] -2% | outcome [5] | outcome [6] | outcome [7] | outcome [8]

COc1ccc2nccc([C@@H](O)CN3CCC(NCc4cnc5c(c4)NC(=O)CS5)CC3)c2c1
inactive: growth inhibition [1] 29% | inhibition [2] -15% | inhibition [3] 0% | outcome [5] | outcome [6] | outcome [7] | outcome [8]
active: growth inhibition [4] 87%

CCNc1cc(C(=O)N[C@@H](Cc2ccccc2)[C@H](O)CNC(CC)c2cccc(Cl)c2)cc(N2CCCCS2(=O)=O)c1 (stereo not given in full)
inactive: inhibition [2] 12% | inhibition [3] -2% | outcome [5] | outcome [6] | outcome [7] | outcome [8]
active: growth inhibition [1] 98% | growth inhibition [4] 100%

Cc1ccc(NC(=O)Nc2ccccc2F)cc1-c1ccc(C(=O)Nc2ccncc2)cc1
active: growth inhibition [1] 54% | growth inhibition [4] 99%
inactive: inhibition [2] 36% | inhibition [3] 3% | outcome [5] | outcome [6] | outcome [7] | outcome [8]

CC(C)Nc1cc(C(=O)N[C@@H](Cc2ccccc2)[C@H](O)CNC2CCOCC2)c(F)c(N2CCCCS2(=O)=O)c1
active: growth inhibition [1] 98% | growth inhibition [4] 98%
inactive: inhibition [2] 2% | inhibition [3] -2% | outcome [5] | outcome [6] | outcome [7] | outcome [8]

O=C(NC1CCN(Cc2ccccc2O)C1)c1ccc(Cl)c(Cl)c1 (stereo not given)
inactive: inhibition [2] -9% | inhibition [3] -1% | outcome [5] | outcome [6] | outcome [7] | outcome [8]
active: growth inhibition [1] 62% | growth inhibition [4] 92%

COc1ccc(C2CCN(CCN3CCC(NC(=O)c4ccc(-c5cccc(C(F)(F)F)c5C(F)(F)F)cc4)CC3)CC2)c(OC)c1
active: growth inhibition [1] 61% | growth inhibition [4] 102%
inactive: inhibition [2] 35% | inhibition [3] -4% | outcome [5] | outcome [6] | outcome [7] | outcome [8]

COc1ccc2nc(-c3cc(-c4ccc(NC(=O)C(C)C)cc4)cnc3N)[nH]c2c1
active: growth inhibition [4] 101%
inactive: growth inhibition [1] 47% | inhibition [2] 43% | inhibition [3] 3% | outcome [5] | outcome [6] | outcome [7] | outcome [8]

O=C(NC(=O)c1ccccc1)NC1CCN(c2ccnc3cc(Cl)ccc23)C1 (stereo not given)
inactive: inhibition [2] 32% | inhibition [3] -2% | outcome [5] | outcome [6] | outcome [7] | outcome [8]
active: growth inhibition [1] 99% | growth inhibition [4] 101%

O=C(CCCCCNC(=O)c1ccc(O)c(-c2ccc(Cl)c(Cl)c2)c1)NCCc1ccc(Cl)c(Cl)c1
inactive: growth inhibition [1] 20% | inhibition [3] -6% | outcome [5] | outcome [6] | outcome [7] | outcome [8]
active: inhibition [2] 57% | growth inhibition [4] 97%

N#Cc1cccc(Nc2nccc(NCC(O)c3ccccc3C(F)(F)F)n2)c1 (stereo not given)
active: growth inhibition [4] 98%
inactive: growth inhibition [1] 39% | inhibition [2] 36% | inhibition [3] 3% | outcome [5] | outcome [6] | outcome [7] | outcome [8]

O=C(Cc1cccc(Cl)c1)Nc1cccc(-c2c[nH]c3nc(Nc4cccc(OCc5ccccc5)c4)ncc23)c1
active: growth inhibition [1] 56% | growth inhibition [4] 100%
inactive: inhibition [2] -1% | inhibition [3] -1% | outcome [5] | outcome [6] | outcome [7] | outcome [8]

Cc1cc(C(=O)OCC(=O)Nc2c(C)n(C)n(-c3ccccc3)c2=O)c(C)n1-c1ccc(F)cc1
active: growth inhibition [1] 99% | growth inhibition [4] 100%
inactive: inhibition [2] -4% | inhibition [3] -1% | outcome [5] | outcome [6] | outcome [7] | outcome [8]

CN(CCc1ccccc1)c1ncc(-c2ccccc2CNCc2ccccc2O)cn1
active: growth inhibition [1] 94% | growth inhibition [4] 99%
inactive: inhibition [2] 10% | inhibition [3] -2% | outcome [5] | outcome [6] | outcome [7] | outcome [8]

CCOC(=O)c1ccc(NC(=O)N(Cc2ccc(-c3ccc(CN4CCNCC4)cc3)cc2)Cc2cccnc2)cc1
inactive: growth inhibition [1] 34% | inhibition [2] 13% | inhibition [3] 2% | outcome [5] | outcome [6] | outcome [7] | outcome [8]
active: growth inhibition [4] 94%

N#Cc1cc(C(=O)c2cc(Cl)ccc2O)cn(-c2cccc(C(F)(F)F)c2)c1=O
active: growth inhibition [4] 87%
inactive: growth inhibition [1] 7% | inhibition [2] -1% | inhibition [3] -2% | outcome [5] | outcome [6] | outcome [7] | outcome [8]

CC1(C)N=C(N)N=C(N)N1OCOc1ccc(Cl)cc1
active: growth inhibition [1] 96% | inhibition [2] 68% | growth inhibition [4] 94%
inactive: inhibition [3] 6% | outcome [5] | outcome [6] | outcome [7] | outcome [8]

CC(=O)Nc1ccc(S(=O)(=O)NC2=NC(C)(C)N(OCc3ccc(Cl)c(Cl)c3)C(N)=N2)cc1
inactive: inhibition [2] 44% | inhibition [3] 2% | outcome [5] | outcome [6] | outcome [7] | outcome [8]
active: growth inhibition [1] 98% | growth inhibition [4] 93%

Cc1c(F)cc(C(=O)NC2CC2)cc1-c1ccc2c(cnn2S(=O)(=O)c2cccs2)c1
inactive: inhibition [2] 32% | inhibition [3] -4% | outcome [5] | outcome [6] | outcome [7] | outcome [8]
active: growth inhibition [1] 68% | growth inhibition [4] 92%

c1ccc(C23N=C(Nc4nc5ccccc5[nH]4)NC2(c2ccccc2)NC(Nc2nc4ccccc4[nH]2)=N3)cc1 (stereo not given)
inactive: inhibition [2] 2% | inhibition [3] 3% | outcome [5] | outcome [6] | outcome [7] | outcome [8]
active: growth inhibition [1] 89% | growth inhibition [4] 97%

O=C(Nc1cccc(-c2nn3ccccc3c2-c2ccnc(Nc3ccc(Cc4ccncc4)cc3)n2)c1)c1c(F)cccc1F
inactive: inhibition [2] 43% | inhibition [3] -1% | outcome [5] | outcome [6] | outcome [7] | outcome [8]
active: growth inhibition [1] 97% | growth inhibition [4] 97%

Cc1cccc(C(=O)Nc2ccnc(N(C)CCCN(C)Cc3cccc(C#N)c3)c2)c1
inactive: growth inhibition [1] 12% | inhibition [2] 1% | inhibition [3] -2% | outcome [5] | outcome [6] | outcome [7] | outcome [8]
active: growth inhibition [4] 92%

COc1cccc(Cc2cnc3nc(N)nc(N)c3c2C)c1
inactive: inhibition [3] 0% | outcome [5] | outcome [6] | outcome [7] | outcome [8]
active: growth inhibition [1] 76% | inhibition [2] 57% | growth inhibition [4] 94%

COc1ccc2nccc([C@@H](O)CN3CCC(NC(=O)c4cccc(-c5cc(C)no5)c4)CC3)c2c1
inactive: inhibition [2] 19% | inhibition [3] 1% | outcome [5] | outcome [6] | outcome [7] | outcome [8]
active: growth inhibition [1] 89% | growth inhibition [4] 93%

COc1ccc(-c2nc3c(NCc4ccccc4)nccc3[nH]2)c(OC)c1
active: growth inhibition [4] 99%
inactive: growth inhibition [1] 21% | inhibition [2] 16% | inhibition [3] 4% | outcome [5] | outcome [6] | outcome [7] | outcome [8]

OC(CNCc1cccc(Oc2ccc(Cl)cc2)c1)c1cccc(C(F)(F)F)c1 (stereo not given)
inactive: inhibition [2] -1% | inhibition [3] 3% | outcome [5] | outcome [6] | outcome [7] | outcome [8]
active: growth inhibition [1] 78% | growth inhibition [4] 94%

N=c1n(CCN2CCCCC2)c2ccccc2n1CC(O)c1cccc(Br)c1 (stereo not given)
inactive: growth inhibition [1] 33% | inhibition [2] 25% | inhibition [3] -1% | outcome [5] | outcome [6] | outcome [7] | outcome [8]
active: growth inhibition [4] 86%
